# Test results published in the supplement of paper PMC3545927.
# The other results are listed elsewhere or left out. No count for the full screen is at hand.
# B1: HC170 (peptide)
# chain: CAPQDVKFPGAGNASASA
# B2: HC688 (peptide)
# chain: CAVEGEVQIVAGNASASA
# B3: FS-562 (peptide)
# chain: CASIARQKRIAGNASASA
# B4: FS-719 (peptide)
# chain: CASITRMKRIAGNASASA
# B5: FS-277 (peptide)
# chain: CAMSTRKARIAGNASASA
# B6: FS-821 (peptide)
# chain: CALHRRQKRIAGNASASA
# B7: FS-1194 (peptide)
# chain: CAERLRQKRIAGNASASA
# B8: FS-1974 (peptide)
# chain: CARSLRSWLIAGNASASA
# B9: HC1141 (peptide)
# chain: CAHQWISSECAGNASASA
# B10: HC518 (peptide)
# chain: CAKWEYVVLLAGNASASA
# B11: FS-771 (peptide)
# chain: CAFPMRSKKIAGNASASA
# B12: FS-513 (peptide)
# chain: CAVPRRSKRIAGNASASA
# B13: FS-750 (peptide)
# chain: CAANRRMKRIAGNASASA
# B14: FS-221 (peptide)
# chain: CADDERSKRIAGNASASA
# B15: FS-1846 (peptide)
# chain: CALVVRGPPGAGNASASA
# B16: FS-1336 (peptide)
# chain: CAHHHRHHRAAGNASASA
# B17: FS-1006 (peptide)
# chain: CAHHHRHRRAAGNASASA
# B18: FS-296 (peptide)
# chain: CASLERLRRGAGNASASA
# B19: FS-1410 (peptide)
# chain: CASHHRHRRGAGNASASA
# B20: HC1619 (peptide)
# chain: CALRAWRHRAAGNASASA
# B21: HC1694 (peptide)
# chain: CAMKECSQHLAGNASASA
# B22: HC1901 (peptide)
# chain: CATTPCSNSWAGNASASA
# B23: FS-2119 (peptide)
# chain: CAEKKRKFIKAGNASASA
# B24: FS-2752 (peptide)
# chain: CARQKREWIKAGNASASA
# B25: FS-2753 (peptide)
# chain: CARQKREWVKAGNASASA
# B26: HC27 (peptide)
# chain: CAMEECWQHLAGNASASA
# B27: HC1609 (peptide)
# chain: CAYSPGEINRAGNASASA
# B28: HC2351 (peptide)
# chain: CAEVDCHRPSAGNASASA
# B29: FS-2287 (peptide)
# chain: CARPSRSGGRAGNASASA
# B30: FS-3190 (peptide)
# chain: CARISRSLHQAGNASASA
# B31: FS-2033 (peptide)
# chain: CARISRSISEAGNASASA
# B32: FS-1855 (peptide)
# chain: CARKKKSISLAGNASASA
# B33: HC504 (peptide)
# chain: CATGLIHLHQAGNASASA
# B34: FS-3027 (peptide)
# chain: CARPSRSISLAGNASASA
# B35: HC184 (peptide)
# chain: CARATRKTSEAGNASASA
# B36: HC718 (peptide)
# chain: CAQGSRSLTPAGNASASA
# B37: HC1589 (peptide)
# chain: CADQLEQALDAGNASASA
# B38: HC353 (peptide)
# chain: CATHVTGGSAAGNASASA
# B39: HC2114 (peptide)
# chain: CAKDVVCCSMAGNASASA
# B40: CS1 (peptide)
# chain: CADSVDAKPDAGNASASA
# B41: FS-1246 (peptide)
# chain: CAPSPRQARRAGNASASA
# B42: FS-28 (peptide)
# chain: CAGPGRVRRRAGNASASA
# B43: FS-702 (peptide)
# chain: CAPTTRVRRRAGNASASA
# B44: FS-2590 (peptide)
# chain: CARQRRIYKTAGNASASA
# B45: FS-2768 (peptide)
# chain: CARQRRVPGNAGNASASA
# B46: FS-1160 (peptide)
# chain: CARQRRVRRRAGNASASA
# Target: furin, P09958
# Assay: furin cleavage Z-score vs untreated control; higher = more cleavage, active = 3.5 or more, inactive = 1 or less, 8 variable residues between constant flanks
# Outline: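 To give the cleavage Z-score, log read counts were set against furin-free reactions, lowess-adjusted and scaled by median absolute deviation. These counts came from PCR adapter-tagged, sequenced DNA released when purified furin cut 8-mer peptides fused to a cDNA oligonucleotide and held on magnetic beads by their N-terminus. Digests were 0.01 ml, 1:10 enzyme:substrate, in 50 mM HEPES pH 7.5 with CaCl2 and NaCl, for 7.5, 15 or 30 min.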
# furin, P09958, sequence (P09958 whole entry): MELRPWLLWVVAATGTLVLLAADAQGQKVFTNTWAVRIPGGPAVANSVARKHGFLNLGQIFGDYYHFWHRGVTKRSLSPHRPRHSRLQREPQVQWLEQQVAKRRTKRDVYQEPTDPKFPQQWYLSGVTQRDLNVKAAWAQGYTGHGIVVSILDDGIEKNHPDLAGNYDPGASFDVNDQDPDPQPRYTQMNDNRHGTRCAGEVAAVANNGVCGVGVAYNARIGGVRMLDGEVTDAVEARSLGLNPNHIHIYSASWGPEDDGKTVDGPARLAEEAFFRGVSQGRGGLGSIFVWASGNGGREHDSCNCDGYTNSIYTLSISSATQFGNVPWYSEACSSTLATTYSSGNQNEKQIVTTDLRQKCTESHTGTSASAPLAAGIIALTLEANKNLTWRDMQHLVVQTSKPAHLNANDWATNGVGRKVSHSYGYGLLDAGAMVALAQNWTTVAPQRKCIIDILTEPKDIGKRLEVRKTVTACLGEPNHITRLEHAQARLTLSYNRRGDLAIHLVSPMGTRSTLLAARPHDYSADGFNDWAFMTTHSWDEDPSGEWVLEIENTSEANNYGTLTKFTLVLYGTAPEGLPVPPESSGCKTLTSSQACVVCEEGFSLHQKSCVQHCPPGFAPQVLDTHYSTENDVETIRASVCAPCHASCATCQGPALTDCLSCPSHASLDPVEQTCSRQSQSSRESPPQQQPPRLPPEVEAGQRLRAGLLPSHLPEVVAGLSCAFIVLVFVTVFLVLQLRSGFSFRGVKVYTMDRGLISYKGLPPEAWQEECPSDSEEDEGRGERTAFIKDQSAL
Sequence,furin cleavage Z-score (7.5 min),furin cleavage Z-score (15 min),furin cleavage Z-score (30 min)
B1,0.0199 (inactive),-1.23 (inactive),0.673 (inactive)
B2,-0.863 (inactive),-0.579 (inactive),-0.88 (inactive)
B3,4.19 (active),2.74,5.27 (active)
B4,6.03 (active),8.1 (active),7.63 (active)
B5,1.25,1.83,-0.362 (inactive)
B6,9.03 (active),10.1 (active),10.5 (active)
B7,4.13 (active),5.45 (active),4.4 (active)
B8,0.545 (inactive),0.463 (inactive),0.528 (inactive)
B9,-0.592 (inactive),-1.1 (inactive),0.453 (inactive)
B10,0.0863 (inactive),-1.74 (inactive),-0.726 (inactive)
B11,-1.66 (inactive),0.142 (inactive),-0.16 (inactive)
B12,6.01 (active),7.79 (active),6.97 (active)
B13,7.06 (active),9.01 (active),7.77 (active)
B14,0.272 (inactive),0.273 (inactive),-0.987 (inactive)
B15,-0.565 (inactive),-0.565 (inactive),-0.843 (inactive)
B16,2.38,2.68,3.58 (active)
B17,9.03 (active),6.62 (active),5.92 (active)
B18,0.592 (inactive),0.0398 (inactive),0.764 (inactive)
B19,9.65 (active),10.8 (active),9.31 (active)
B20,2.05,0.378 (inactive),0.854 (inactive)
B21,-0.048 (inactive),-0.457 (inactive),-0.785 (inactive)
B22,0.617 (inactive),0.249 (inactive),1.55
B23,-0.691 (inactive),-0.493 (inactive),-0.629 (inactive)

Sequence,furin cleavage Z-score (7.5 min),furin cleavage Z-score (15 min),furin cleavage Z-score (30 min)
B24,4.32 (active),5.62 (active),9.03 (active)
B25,3.59 (active),6.92 (active),8.88 (active)
B26,1.1,1.46,0.479 (inactive)
B27,-1.45 (inactive),1.01,-0.452 (inactive)
B28,0.842 (inactive),0.436 (inactive),0.244 (inactive)
B29,-1.07 (inactive),-0.551 (inactive),-0.606 (inactive)
B30,6.79 (active),8.81 (active),8.11 (active)
B31,7.46 (active),8.18 (active),7.34 (active)
B32,0.218 (inactive),1.42,3.47
B33,0.174 (inactive),0.0378 (inactive),-0.549 (inactive)
B34,3.14,4.81 (active),5.36 (active)
B35,-0.121 (inactive),-1.01 (inactive),-1.25 (inactive)
B36,0.532 (inactive),-0.507 (inactive),0.396 (inactive)
B37,-1.05 (inactive),-1.96 (inactive),-1.11 (inactive)
B38,-0.463 (inactive),-0.337 (inactive),-2.02 (inactive)
B39,0.322 (inactive),0.43 (inactive),-1.58 (inactive)
B40,-0.899 (inactive),-0.697 (inactive),-0.815 (inactive)
B41,0.263 (inactive),2.43,2.92
B42,8.24 (active),9.49 (active),7.22 (active)
B43,9.76 (active),10.9 (active),9.44 (active)
B44,-1.61 (inactive),-1.71 (inactive),-0.22 (inactive)
B45,1.18,-0.0341 (inactive),0.472 (inactive)
B46,6.79 (active),6.89 (active),6.35 (active)
